A selection: hits, their analogues and other compounds. The true share with any hit is near 7.5%.
RORg inh – inhibitors of mouse ROR gamma transcriptional activity; actives 5.4% (n = 310,000); Drosophila S2 Gal4-RORgamma UAS-luciferase reporter, 20 h; P51450; Potency, µM (doses to about 53.6 µM), usual class: inhibitors; AID 2551; note: nearly all actives have a fitted effect of over 60% in size
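ROR gamma transcriptional activity was tracked as Gal4-UAS luciferase output in stably transfected Drosophila Schneider cells, with compound added 1 hr before 700 uM copper sulfate induction and a 20 hr ambient-temperature incubation.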
TSHR antag – human thyrotropin receptor antagonism | P16473 | TSHR-expressing cells, TSH-stimulated cAMP HTRF, 2 h; stronger effect = lower value | activity change, negative = inhibition, % at 11.5 µM | actives 0.2% (n = 330,000) | AID 504810;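 active = activity change below a set negative limit, meaning inhibition stronger than a set level, cut at about -70% in these data; inconclusive = activity change between two set negative limits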
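Cell-based HTRF cAMP assay; TSHR cells + compound, TSH EC80 (4nM final), 2 h, 37 deg C. Lysis with anti-cAMP cryptate and cAMP-d2, 30 min RT, read 665/620 nm.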
B2AR arrestin – recruits beta-arrestin to the human beta2-adrenergic receptor. P07550. beta-arrestin recruitment to beta2AR, cell-based reporter. Potency, µM (top dose mostly 46.1 µM), usual class: activators. actives 0.02% (n = 330,000); note: nearly all actives have a fitted effect of over 65% in size
Gal4-VP16 FLuc – counter-screen for ROR gamma inhibitors: Gal4-VP16 reporter | Drosophila S2 Gal4-VP16 UAS-luciferase, luminescence, 20 h | Potency, µM (highest dose often 53.6 µM), most hits filed as inhibitors | actives 3.5% (n = 310,000) | AID 2546;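 note: Gal4-VP16 expression switched on by copper sulfate through the metallothionein promoter; nearly all actives have a fitted effect of over 50% in size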
ELG1 DNA repair – inhibitors of ELG1-dependent DNA repair in HEK293T cells | HEK293T ELG1-luciferase reporter, luminescence, 16 h; DNA damage induced by 5-fluorouridine | Potency, µM (top dose mostly 46.1 µM), actives largely listed as inhibitors | actives 2.3% (n = 330,000) | AID 504467; note: nearly all actives have a fitted effect of over 55% in size
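Overnight (16 hr) co-exposure of 2,000 cells/well to 5-fluorouridine and compound at 37 °C preceded detection. Luciferase was quantified via ONE-Glo luminescence; loss of signal denotes inhibition.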
Hits are given with their value; . = inactive; ? = inconclusive; / = not tested or not shown; [ ] = remark or other dose. Unless noted, calls come from the whole dose curve; as a rule, active = well fitted curve in the direction sought with a large enough effect; inconclusive = small, poorly fitted or top-dose-only effect, or another doubt; inactive = no such curve, though single readings can be large; an effect the other way counts as inactive or inconclusive.

SMILES	RORg inh	TSHR antag	B2AR arrestin	Gal4-VP16 FLuc	ELG1 DNA repair
Cc1ccccc1Nc1ncnc2c1cnn2C	.	.	.	.	.
O=C(CNC(=O)c1ccc(Cl)cc1Cl)OC1CCCCC1=O (stereo unspecified)	/	/	.	/	.
CC[C@H](C)[C@H](N)C(=O)N[C@@H](CCCCN)C(=O)N[C@H](C(=O)N[C@@H](C)C(=O)N[C@H](C(=O)O)C(C)C)C(C)C	.	/	/	.	/
CC(C)Nc1nc(NC(C)C)nc(N(C)N)n1	.	.	.	.	.
COC(=O)c1c(C)[nH]c(C(=O)OCC(=O)c2ccc(C)s2)c1C	/	.	?	/	?
COc1ccc(/C=N/Nc2nc(N3CCCC3)nc(N3CCCC3)n2)c(OC)c1OC	7.9µM	.	.	.	?
CCOc1cc(N2CCOCC2)c(OCC)cc1NC(=O)CSc1ccccc1C(=O)O	/	.	.	/	.
Cc1ccc(NC(=S)NNC(=S)NC2CCCCC2)cc1	16µM	.	.	?	.
O=C(O)CCC/C=C\C[C@H]1C(=O)C[C@@H](O)[C@@H]1/C=C/[C@@H](O)CCc1ccccc1	.	/	/	.	/
O=C(COc1cccc(Br)c1)Nc1ccc(Cl)c(S(=O)(=O)N2CCOCC2)c1	/	.	.	/	23.1µM
C=C1CCN(C(Cc2ccccc2)C(=O)N2CCOCC2)S(=O)(=O)c2ccccc21 (stereo unspecified)	.	/	/	.	/
CCOC(=O)c1ccc(NC(=O)C2CCCN(S(=O)(=O)c3ccc(F)cc3)C2)cc1 (stereo unspecified)	?	?	.	.	16µM
COCCNC(=S)N/N=C/c1ccc(-c2ccc([N+](=O)[O-])cc2)o1	4.5µM	.	.	10µM	.
N#CCCn1c(=O)c(-c2ccccc2)nc2cnc(OCc3ccccc3)nc21	.	/	/	.	/
CC(/C=C/c1ccccc1F)=N\NC(=O)c1cccc(F)c1	0.89µM	.	.	5µM	?
CNCC[C@H](Oc1ccccc1OC)c1ccccc1	.	/	/	.	/
Cc1ccccc1-c1cncnc1N1CCNCC1	.	/	/	.	/
C/C(=N\NC(=O)c1cccc(S(=O)(=O)Nc2cccc(Cl)c2)c1)c1cccs1	5µM	.	.	4µM	.
O=c1c2c(nc3cc(-c4ccc(Br)cc4)[nH]n13)CCCC2	.	.	.	.	.
COC(=O)[C@@]1(Cc2ccc(OC)cc2)[C@H]2c3cc(C(=O)N4CCCC4)n(Cc4nc5ccccc5[nH]4)c3C[C@H]2CN1C(=O)c1ccccc1	?	/	/	.	/
CCCCN(CCCC)C(=S)NC(=O)c1ccccc1Cl	0.708µM	.	.	2µM	.
COc1cccc(-c2ncc3ccccc3c2COC(=O)c2ccc(Br)cc2)c1	/	.	.	/	?
Cc1noc(C)c1-c1ccc2ncnc(NCc3cccc(Cl)c3)c2c1	.	/	/	.	/
CS(=O)(=O)OCC(O)C(O)COS(C)(=O)=O (stereo unspecified)	.	/	/	.	/
O=C(c1cc(C(=O)NCCc2ccccc2)c(=O)n(CCc2ccccc2)c1)c1cc(Cl)ccc1O	?	.	.	14µM	23µM
COCCn1c(C)cc(C(=O)CSc2nnc(C)s2)c1C	0.71µM	/	/	1µM	/
